The structures appear in SMILES notation. Compounds without any hit were thinned out: in the full panel of roughly 79,000, 15% have a hit. Activity calls are given as the source filed them. No stated cut-off is given here; in the data, active means growth inhibition above about 70%; inactive means the rest.

The record followed here is PubChem BioAssay (NCI).

The experiment is described as follows: NCI Yeast Anticancer Drug Screen. Data for the sgs1 mgt1 strain (AID 161).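 Further: 0% = growth of cultures given vehicle only.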 The note with it: S. cerevisiae sgs1 mgt1 strain, at 50.0 µM, active compounds read high. The procedure, abridged: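 Mutant yeast exposed to compound; growth scored against vehicle-only wells.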
On to `CC1(C)N=C(C(N)=O)c2[nH]cnc2N1`, for which the growth inhibition is 12.8% (inactive).

Consider `CN(C(=O)C1C2c3ccccc3C(c3ccccc32)C1C(=O)N(C)c1ccccc1)c1ccccc1` (stereo unspecified), for which the growth inhibition was 22.4% (inactive).

In the case of `CCc1c(CBr)c(=O)[nH]c2ccccc12`, the growth inhibition was -10.8% (inactive).

As to `CCCCNC(=O)C(CCCC)C(CCC)(CCC)CCCC` (stereo unspecified), the growth inhibition was -16.5% (inactive).

With `COc1cccc2c1C(=O)c1c(O)c3c(c(O)c1C2=O)C[C@@](O)(c1csc(-c2ccncc2)n1)C[C@@H]3OC1CC(N)C(O)C(C)O1` (stereo partly specified), the growth inhibition was 17.2% (inactive).

`CO[C@H]1CC[C@@]2(C)C(=CC[C@H]3[C@@H]4CC[C@H]([C@H](C)CCCC(C)C)[C@@]4(C)CC[C@@H]32)C1`: the growth inhibition is 18.1% (inactive).

As for `CN(C)c1nc(=O)c2c(ccc3ccccc32)o1`, the growth inhibition was 7.6% (inactive).

Turning to `NCC(=O)Nc1ccc(C(=O)O)cc1`, the growth inhibition is 7.6% (inactive).

For `CCNC(=S)N/N=C/c1cc(OC)ccc1O`, the growth inhibition is 0.2% (inactive).

Consider `CC(C)COC(=O)N1N=NC2C3OC(CC3=O)C21` (stereo unspecified), for which the growth inhibition is -8.1% (inactive).

As for `CCCSc1nc2c(c(=O)n(C)c(=O)n2C)n1C`, the growth inhibition was 10.2% (inactive).

Consider `O=C(Nc1cccc([N+](=O)[O-])c1)Nc1ccccc1F`, for which the growth inhibition is 14.1% (inactive).

For `FS(F)(F)(F)(F)c1cccc(NC(=S)SCc2ccc3c(c2)OCO3)c1`, the growth inhibition was 98.8% (active).

Regarding `C/C(=N\Nc1ccc2ccccc2n1)c1ccccc1O`, the growth inhibition was -37.3% (inactive).

Turning to `N.N.N.N.N.O=S(=O)([O-])S(=O)(=O)[O-].[Co+3]`, the growth inhibition is 13% (inactive).

For `CC(C)(C)NC(=O)NCC1CCCC1NC(=O)NC(C)(C)C` (stereo unspecified), the growth inhibition was 3.65% (inactive).
